Records with an inconclusive call do not appear. Active and inactive are the calls of the source. Calls follow the shape of the dose curve; as a rule, active = well fitted inhibition curve with a large enough effect; inconclusive = small, poorly fitted or top-dose-only effect; inactive = flat fitted curve, though single readings scatter.

The record followed here is PubChem BioAssay (NCATS).

Holding throughout (assay): qHTS profiling for inhibitors of Plasmodium falciparum proliferation (AID 504749); also: nearly all actives have a fitted effect of over 60% in size
For one test, the system named is 3D7. Particulars: P. falciparum in erythrocytes, SYBR Green DNA, 72 h; series mostly up to 28.7 µM. The essentials:
(§1)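 SYBR Green fluorescence of parasite DNA, read after lysis and overnight dark incubation, measured growth over 72 h in erythrocyte culture at 0.3% parasitemia and 2.5% hematocrit. Data normalised to DMSO and 0.29 uM artemisinin, with plate-drift correction.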

Another test concerns AA1029. Particulars: P. falciparum in erythrocytes, SYBR Green DNA, 72 h; series mostly up to 28.7 µM. The essentials:
as §1

The subject of the next test is ATS189. To be noted: P. falciparum in erythrocytes, SYBR Green DNA, 72 h; series mostly up to 28.7 µM. The essentials:
as §1

A further test relates to ATS95. Particulars: P. falciparum in erythrocytes, SYBR Green DNA, 72 h; series mostly up to 28.7 µM. Put shortly: as §1
The subject of the next test is CP192. To be noted: P. falciparum in erythrocytes, SYBR Green DNA, 72 h; series mostly up to 28.7 µM. Put shortly:
as §1

In a further test the test system is CP211. Particulars: P. falciparum in erythrocytes, SYBR Green DNA, 72 h; series mostly up to 28.7 µM. Put shortly:
as §1

In a further test the test system is CP238. Particulars: P. falciparum in erythrocytes, SYBR Green DNA, 72 h; series mostly up to 28.7 µM. Put shortly:
as §1

For another test, the system named is CP247. To be noted: P. falciparum in erythrocytes, SYBR Green DNA, 72 h; series mostly up to 28.7 µM. The essentials:
as §1

In the next test the test system is CP262. Particulars: P. falciparum in erythrocytes, SYBR Green DNA, 72 h; series mostly up to 28.7 µM. The essentials:
as §1

A further test relates to CP269. Particulars: P. falciparum in erythrocytes, SYBR Green DNA, 72 h; series mostly up to 28.7 µM. Put shortly:
as §1

The next test relates to CP305. To be noted: P. falciparum in erythrocytes, SYBR Green DNA, 72 h; series mostly up to 28.7 µM. The essentials:
as §1

For another test, the system named is CP329. To be noted: P. falciparum in erythrocytes, SYBR Green DNA, 72 h; series mostly up to 28.7 µM. Put shortly: as §1
The test system of a further test is DFO2036. Particulars: P. falciparum in erythrocytes, SYBR Green DNA, 72 h; series mostly up to 28.7 µM. The essentials:
as §1

Another test relates to DIV30. Particulars: P. falciparum in erythrocytes, SYBR Green DNA, 72 h; series mostly up to 28.7 µM. The essentials: as §1
For a further test, the system named is Dd2. To be noted: P. falciparum in erythrocytes, SYBR Green DNA, 72 h; series mostly up to 28.7 µM. The essentials: as §1
In a further test the test system is ECU. To be noted: P. falciparum in erythrocytes, SYBR Green DNA, 72 h; series mostly up to 28.7 µM. Put shortly: as §1
A further test has as its system JCK. Particulars: P. falciparum in erythrocytes, SYBR Green DNA, 72 h; series mostly up to 28.7 µM. The essentials:
as §1

For another test, the system named is P94_40. Particulars: P. falciparum in erythrocytes, SYBR Green DNA, 72 h; series mostly up to 28.7 µM. Put shortly: as §1
The test system of the next test is PC49. Particulars: P. falciparum in erythrocytes, SYBR Green DNA, 72 h; series mostly up to 28.7 µM. The essentials: as §1
Another test deals with TAB109. To be noted: P. falciparum in erythrocytes, SYBR Green DNA, 72 h; series mostly up to 12.8 µM. The essentials: as §1
Potency is read from the fitted curve at half-maximal effect.

`CNC[C@H](O)c1ccc(O)cc1`: the Potency entry in the test on 3D7, in the test with AA1029, in the test on ATS189, in the test with ATS95, in the test with CP192 and with CP211 was “inactive” in each case. Besides, the Potency entry with CP238, in the test with CP247, with CP262, in the test on CP269, with CP305 and in the test with CP329 was “inactive” throughout. Besides, the Potency result in the test on DFO2036, with DIV30, with Dd2, with ECU, in the test with JCK and in the test on P94_40 was “inactive” each time. Further, the Potency entry in the test with PC49 and in the test with TAB109 was “inactive” throughout.

In the case of `COc1ccc2c(c1OC)CN1CCc3cc4c(cc3[C@H]1C2)OCO4`, the Potency with AA1029 is 2510 nM (active); in the test on ATS95 it was 2510 nM (active); in the test with CP192, 2030 nM (active); in the test with CP211, 2030 nM (active); in the test on CP238, 3550 nM (active); in the test with CP262, 1610 nM (active). Moreover, the Potency in the test with CP269 was 2030 nM (active); in the test on CP305, 2280 nM (active); with CP329, 1610 nM (active); in the test with DIV30, 2560 nM (active); with P94_40 it was 2510 nM (active); in the test on TAB109 it was 2240 nM (active).

`C[C@@]12CC[C@H]3[C@@H](CC[C@@H]4C[C@H]5S[C@H]5C[C@]43C)[C@H]1CC[C@H]2O`: the Potency entry with 3D7, in the test with AA1029, in the test with ATS189, in the test with ATS95, in the test with CP192 and in the test with CP211 was “inactive” throughout. Further, the Potency result in the test with CP238, in the test on CP247, in the test with CP262, in the test with CP269, with CP305 and in the test with CP329 was “inactive” in each case. The Potency result in the test with DFO2036, with DIV30, in the test with Dd2, with ECU, in the test on JCK and in the test with P94_40 was “inactive” each time. Also, the Potency entry in the test with PC49 and with TAB109 was “inactive” each time.

Turning to `C[C@H]1CN(C2CCC(C#N)(c3ccc(F)cc3)CC2)CC[C@@]1(C(=O)O)c1ccccc1` (some centres not stated), the Potency result in the test on 3D7, in the test on AA1029, in the test with ATS189, in the test on ATS95, with CP192 and in the test with CP211 was “inactive” throughout. Besides, the Potency entry with CP238, with CP247, in the test on CP262, with CP269, in the test with CP305 and with CP329 was “inactive” throughout. Moreover, the Potency entry in the test on DFO2036, in the test with DIV30, with Dd2, in the test on ECU, in the test with JCK and with P94_40 was “inactive” in each case. For the same compound, the Potency result with PC49 and in the test on TAB109 was “inactive” throughout.

For `CC(C)c1c(CN(C)[C@@H](C)Cc2ccccc2)n(C)n(-c2ccccc2)c1=O`, the Potency entry with 3D7, in the test with AA1029, in the test with ATS189, with ATS95, in the test with CP192 and in the test on CP211 was “inactive” in each case. The Potency result in the test on CP238, in the test on CP247, with CP262, in the test with CP269, with CP305 and in the test on CP329 was “inactive” each time. For the same compound, the Potency entry in the test on DFO2036, with DIV30, with Dd2, in the test with ECU, with JCK and in the test on P94_40 was “inactive” in each case. Further, the Potency entry in the test with PC49 and in the test on TAB109 was “inactive” each time.

Consider `C[C@@]12CCC(=O)C=C1C=C[C@H]1[C@H]3CC[C@](O)(CCC(=O)O)[C@]3(C)CC[C@@H]12`, for which the Potency entry with 3D7, in the test on AA1029, with ATS189, in the test with ATS95, in the test with CP192 and in the test on CP211 was “inactive” in each case. Also, the Potency result in the test with CP238, in the test with CP247, in the test on CP262, in the test with CP269, in the test with CP305 and in the test on CP329 was “inactive” in each case. Further, the Potency result with DFO2036, with DIV30, in the test with Dd2, in the test with ECU, in the test with JCK and in the test with P94_40 was “inactive” throughout. The Potency result in the test with PC49 and with TAB109 was “inactive” in each case.

For `NCC[C@H](O)C(=O)N[C@H]1C[C@@H](N)[C@@H](O[C@H]2O[C@@H](CN)[C@@H](O)[C@@H](O)[C@@H]2N)[C@@H](O[C@H]2O[C@@H](CO)[C@@H](O)[C@@H]2O)[C@@H]1O`, the Potency entry with 3D7, in the test with AA1029, in the test with ATS189, with ATS95, in the test on CP192 and in the test on CP211 was “inactive” each time. Moreover, the Potency entry in the test on CP238, with CP247, in the test with CP262, in the test on CP269, in the test on CP305 and in the test on CP329 was “inactive” each time. In addition, the Potency result with DFO2036, with DIV30, in the test on Dd2, in the test with ECU, with JCK and with P94_40 was “inactive” throughout. Also, the Potency result with PC49 and in the test with TAB109 was “inactive” throughout.

Turning to `N[C@H]1C[C@H]1c1ccccc1`, the Potency result in the test with 3D7, in the test on AA1029, with ATS189, in the test on ATS95, in the test on CP192 and in the test on CP211 was “inactive” in each case. The Potency result in the test with CP238, in the test on CP247, in the test with CP262, in the test with CP269, with CP305 and in the test with CP329 was “inactive” in each case. Besides, the Potency result in the test with DFO2036, in the test with DIV30, in the test with Dd2, with ECU, with JCK and in the test on P94_40 was “inactive” each time. Further, the Potency entry in the test with PC49 and in the test with TAB109 was “inactive” each time.

For `CC(=O)O[C@H]1CC[C@@]2(C)C(=CC[C@@H]3[C@H]2CC[C@]2(C)C(=O)CC[C@H]32)C1`, the Potency entry in the test on 3D7, in the test on AA1029, with ATS189, with ATS95, with CP192 and in the test on CP211 was “inactive” throughout. Also, the Potency result with CP238, in the test with CP247, in the test on CP262, with CP269, with CP305 and in the test with CP329 was “inactive” in each case. The Potency result in the test on DFO2036, in the test with DIV30, in the test on Dd2, with ECU, with JCK and in the test with P94_40 was “inactive” throughout. Further, the Potency entry with PC49 and in the test with TAB109 was “inactive” each time.

For `CN[C@@H](C)[C@H]1CC[C@@H](N)[C@@H](O[C@@H]2[C@@H](O)[C@@H](O[C@H]3OC[C@@](C)(O)[C@@H](NC)[C@@H]3O)[C@H](N)C[C@@H]2N)O1` (tested in a mixture with another compound), the Potency result in the test with 3D7, in the test with AA1029, in the test on ATS189, in the test on ATS95, in the test with CP192 and with CP211 was “inactive” throughout. The Potency entry in the test on CP238, in the test with CP247, in the test with CP262, in the test on CP269, in the test on CP305 and in the test with CP329 was “inactive” each time. Moreover, the Potency result in the test with DFO2036, with DIV30, with Dd2, with ECU, with JCK and in the test with P94_40 was “inactive” each time. Further, the Potency entry in the test with PC49 and in the test with TAB109 was “inactive” in each case.
